From PubChem BioAssay (NCI)
Compounds without any hit were thinned out: in the full panel of roughly 83,000, 20% have a hit.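 Activity criterion: percent growth below 10, measured after cells in 96-well plates were exposed to a single compound concentration for 48 hours.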 Calls of active or inactive are those of the source.

Tests used:
Assay in all cases: NCI-60 one-dose screen, 48 h (100 = growth as untreated, 0 = no growth, -100 = all killed)
Conditions in all cases: 10 µM unless noted
[1] = test system: SK-MEL-2 melanoma
[2] = test system: EKVX NSCLC
[3] = test system: SN12C renal
[4] = test system: UO-31 renal
[5] = test system: TK-10 renal
[6] = test system: ACHN renal
[7] = test system: CAKI-1 renal
[8] = test system: A498 renal
[9] = test system: CCRF-CEM leukemia
[10] = test system: MOLT-4 leukemia
[11] = test system: RPMI-8226 leukemia
[12] = test system: OVCAR-8 ovarian
[13] = test system: OVCAR-5 ovarian
[14] = test system: OVCAR-4 ovarian
[15] = test system: SK-OV-3 ovarian
[16] = test system: IGROV1 ovarian
[17] = test system: OVCAR-3 ovarian
[18] = test system: HS 578T breast
[19] = test system: NCI/ADR-RES ovarian

Measured: growth

COc1cc(CCC[P+](c2ccccc2)(c2ccccc2)c2ccccc2)c(OC)c(OC)c1OC
inactive: [1] 80.5% | [2] 72.7% | [3] 77.5% | [4] 43.7% | [5] 91% | [6] 83.4% | [7] 39.7% | [9] 65% | [10] 57.6% | [11] 68.4% | [12] 85.6% | [13] 79.6% | [14] 49.8% | [15] 83.5% | [16] 70.5% | [17] 72% | [18] 51.8% | [19] 77.7%
active: [8] -6.09%

Cc1cc(O)c(C2=NN(c3ccc(S(N)(=O)=O)cc3)C(/C=C/c3ccccc3)C2)cc1Cl (centres undefined)
inactive: [1] 34.1% | [2] 68.8% | [3] 66.4% | [4] 78.2% | [5] 68.3% | [6] 33.1% | [7] 48.7% | [8] 39.9% | [9] 66.2% | [10] 73.3% | [11] 48.7% | [12] 38.6% | [13] 51% | [14] 34.6% | [15] 17% | [16] 16% | [17] 29.7% | [18] 39.2% | [19] 29.7%

Cc1ccc(-c2nc(SCC(=O)Nc3nc(-c4ccc(Cl)cc4)cs3)[nH]c(=O)c2C#N)cc1
inactive: [1] 82.9% | [2] 101% | [3] 110% | [4] 88.4% | [5] 103% | [6] 101% | [7] 96.1% | [8] 85.2% | [9] 103% | [10] 90.4% | [11] 103% | [12] 92.3% | [13] 94.3% | [14] 111% | [15] 100% | [16] 105% | [17] 115% | [18] 90.5% | [19] 109%

CCOC(=O)c1c(C)oc2ncnc(N3CCN(C(=O)COc4ccc(C(C)(C)C)cc4)CC3)c12
inactive: [1] 93.7% | [2] 74% | [3] 82.7% | [4] 48% | [5] 94.1% | [6] 85.9% | [7] 84.3% | [8] 82% | [9] 76.2% | [10] 59.1% | [11] 44.9% | [12] 81.5% | [13] 96.8% | [14] 74.4% | [15] 85.4% | [16] 73.7% | [17] 98.4% | [18] 78.8% | [19] 73.6%

O=C1NC(=O)C(Cn2cnc3ccccc32)N1 (centres undefined)
inactive: [1] 107% | [2] 100% | [3] 98.6% | [4] 92.6% | [5] 99.6% | [6] 99.8% | [7] 101% | [8] 76.6% | [9] 102% | [10] 99.6% | [11] 99.5% | [12] 106% | [13] 110% | [14] 105% | [15] 101% | [16] 105% | [17] 103% | [18] 107% | [19] 101%

O=C(N=c1oc2ccccc2cc1-c1cc2ccccc2[nH]1)Nc1ccc(Cl)cc1
inactive: [1] 113% | [2] 88.1% | [3] 92.6% | [4] 61.2% | [5] 151% | [6] 91.3% | [7] 72.2% | [8] 121% | [9] 109% | [10] 95.8% | [11] 88.3% | [12] 99.7% | [13] 101% | [14] 91.9% | [15] 89.4% | [16] 59.7% | [17] 103% | [18] 96.5% | [19] 98.7%

COc1ccc(/C=N/Nc2cc(=O)[nH]c3ccc(C)cc23)cc1
inactive: [1] 81.7% | [2] 82% | [3] 88.3% | [4] 75.7% | [5] 116% | [6] 92.2% | [7] 93.1% | [8] 87.8% | [9] 88% | [10] 79% | [11] 81.6% | [12] 95.6% | [13] 98% | [14] 109% | [15] 87.6% | [16] 98.4% | [17] 104% | [18] 88.3% | [19] 94.9%

Cc1oc2nc[nH]c(=O)c2c1C(=O)/C=C/c1ccc(Br)cc1
active: [3] 1.76% | [6] 1.43% | [9] 6.65% | [10] 8.42% | [11] -3.59% | [12] 7.33% | [16] 8.79% | [17] -10.9% | [19] -30.5%
inactive: [1] 11.9% | [2] 19.7% | [4] 19.4% | [5] 40.9% | [7] 28.4% | [8] 23.7% | [13] 22.3% | [14] 36% | [15] 31.5% | [18] 24.3%

O=C(CCCCCCSc1nc(-c2ccccc2)cc(-c2ccccc2)n1)NO
inactive: [1] 74% | [2] 57.1% | [3] 70.1% | [4] 22.3% | [5] 27.2% | [6] 23% | [7] 13.7% | [8] 50% | [12] 27.6% | [13] 38.9% | [14] 59.1% | [15] 47.8% | [16] 36.9% | [17] 40% | [18] 43.1%
active: [9] 2.47% | [10] 5.23% | [11] 7.64% | [19] 0.776%

Nc1cc2c(cc1Br)-c1cc(Cl)ccc1C2=O
inactive: [1] 100% | [2] 86.5% | [3] 102% | [4] 67.1% | [5] 115% | [6] 100% | [7] 78.5% | [8] 102% | [9] 98.2% | [10] 88.2% | [11] 88.7% | [12] 99.3% | [13] 91.8% | [14] 99.9% | [15] 98.7% | [16] 74.2% | [17] 96.5% | [18] 98.6% | [19] 106%

COc1ccc(-c2ncnc3c2ncn3CC#CCCl)cc1
active: [4] -86.7% | [10] 4.95%
inactive: [1] 53.4% | [2] 115% | [3] 46.3% | [5] 69.8% | [6] 52.8% | [7] 61.8% | [8] 55.7% | [9] 19.1% | [11] 34.7% | [12] 65.3% | [13] 97.7% | [14] 51.1% | [15] 85.8% | [16] 46.2% | [17] 53.4% | [18] 107% | [19] 56.2%

CC(=O)OC[C@H]1OC(Sc2sc(C(=O)c3ccc(Cl)cc3)c(N)c2-c2nc3ccccc3s2)[C@H](OC(C)=O)[C@@H](OC(C)=O)[C@@H]1OC(C)=O (some centres undefined)
inactive: [1] 104% | [2] 80.4% | [3] 54.7% | [4] 79.4% | [5] 134% | [6] 67.4% | [7] 77.1% | [8] 87.8% | [9] 70.9% | [10] 97% | [11] 73% | [12] 72.6% | [13] 87.3% | [14] 52.5% | [15] 90.5% | [16] 70.9% | [17] 103% | [18] 71.4% | [19] 78.7%

Cc1nc2ccccc2n1CC1C(=O)NC(=O)NC1=O
active: [8] -34.3%
inactive: [1] 120% | [2] 106% | [3] 104% | [4] 91.3% | [5] 107% | [6] 109% | [7] 104% | [9] 103% | [10] 98.1% | [11] 115% | [12] 105% | [13] 103% | [14] 107% | [15] 107% | [16] 106% | [17] 119% | [18] 110% | [19] 99.3%

CN(C)c1ccc(/C=N\Nc2cc(=O)[nH]c3ccc(Cl)cc23)cc1
inactive: [1] 91.2% | [2] 85.7% | [3] 104% | [4] 67.9% | [5] 127% | [6] 95.2% | [7] 90.9% | [8] 123% | [9] 95.4% | [10] 87.1% | [11] 93.2% | [12] 93.4% | [13] 101% | [14] 121% | [15] 82.9% | [16] 75.3% | [17] 108% | [18] 82.8% | [19] 99.8%

CCOC(=O)c1nc(Nc2ccc(C(C)=O)cc2)sc1C
inactive: [1] 106% | [2] 97.8% | [3] 104% | [4] 91.8% | [5] 97.9% | [6] 101% | [7] 94.7% | [8] 75.1% | [9] 99.9% | [10] 97.8% | [11] 103% | [12] 103% | [13] 99.5% | [14] 96.4% | [15] 107% | [16] 103% | [17] 105% | [18] 105% | [19] 101%

COc1cc(C(=O)/C=C/c2sc(Cl)nc2Cl)cc(OC)c1OC
active: [3] 7.55% | [6] -94.7% | [11] -38% | [17] -95.5%
inactive: [1] 82.7% | [2] 55.6% | [4] 67.2% | [5] 94.3% | [7] 37.1% | [8] 89.9% | [9] 10.9% | [10] 23.2% | [12] 33.6% | [13] 77.1% | [14] 57.2% | [15] 97.7% | [16] 25.5% | [18] 71.3% | [19] 76.3%
